“And” between values parts separate entries of the source, which are not always exact repeats. Equal entries are not always repeated. Results filed as inconclusive are left out. The source made the active and inactive calls.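 The calls were made as follows, unless noted: active = compounds whose cell count with miR-34 switched on is under 0.7 times the count with it off; inactive = the rest.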

Assay [1] in a line: viability loss in pontine glioma line – cell-based, SU-DIPG-XXV, MIPE5.0, CellTiter-Glo, qHTS, dose response (AID 1347065; cut-off not given, nearly all actives have AC50 up to about 26 µM;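 also: cells exposed to compound for 48 hours before ATP readout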). As to conditions: CellTiter-Glo ATP luminescence. (In general: ATP-based viability assays read luminescence as a measure of living cells.)
A short description of assay [2]: SU-DIPG-VI glioma cell viability, MIPE4.0 library, CellTiter-Glo luminescence, qHTS (AID 1347066; cut-off not given, nearly all actives have AC50 up to about 30 µM;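 also: cells exposed to compound for 48 hours before readout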). To be noted: CellTiter-Glo ATP luminescence.
Assay [3] can be described thus: JHH-DIPG-1 glioma cell viability, MIPE5.0 library, CellTiter-Glo luminescence, qHTS (AID 1347067; cut-off not given, nearly all actives have AC50 up to about 26 µM;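 also: cells exposed to compound for 48 hours before readout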). As to conditions: JHH-DIPG-1 glioma viability, CellTiter-Glo ATP luminescence.
The nature of assay [4]: SU-DIPG-XXV glioma cell viability, MIPE5.0 library, qHTS (AID 1347068; cut-off not given, nearly all actives have IC50 up to about 30 µM;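 as to IC50: cells exposed to compound for 48 hours before viability readout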).
A short description of assay [5]: sensitizers of A549 cells to miR-34 induction, primary screen, imaging, A549 dox-inducible miR-34, nuclei and caspase counts (AID 1347080). As to conditions: A549 miR-34 inducible, Hoechst nuclei count, 48 h.
The nature of assay [6]: survival rescue of mitochondrial mutant cells in low glucose, primary screen, MELAS cybrids, Rieske KO mouse fibroblasts, CellTiter-Glo (AID 1508586;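 active = mean z-score across replicates of 1.96 or higher in either the MELAS or the Rieske mutant cell line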;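 also: z relative to plate mean and SD of compound and empty wells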).
Assay [7] has as its target NAD(+) hydrolase SARM1 (Homo sapiens) (UniProt Q6SZW1). Put plainly: SARM1 TIR NADase inhibitors, cell lysate, NAD-Glo luminescence (AID 1508614;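 active = compound whose remaining NAD level is above about 45 nM, limit read from the data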;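 also: higher remaining NAD means stronger inhibition of SARM1 NADase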). To be noted: SAM-TIR HEK293T lysate NADase, at 1 µM, stronger effect = higher value.
Assay [8] in a line: viability rescue of complex I mutant cybrids, primary screen, cell-based, galactose medium, ATP luminescence (AID 1645843;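 active = z-score of at least 1.8 in each of two replicates, scored against plate mean and spread of sample wells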;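 also: positive z means more ATP and so rescue of galactose-driven cybrid death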). To be noted: complex I mutant cybrid cells, 72 h, stronger effect = higher value.
Assay [9] can be described thus: phospholipid biosynthesis inhibitors in animal cells, primary screen, cell-based, LOPAC library, screen 4 (AID 1347384; call rule not given here). As to conditions: phospholipid biosynthesis inhibition screen, at 10 µM.
In assay [10] the target is Mitogen-activated protein kinase 7 (Homo sapiens) (UniProt Q13164). Put plainly: ERK5 transactivation activators in reporter cells, primary screen, cell-based, HTS (AID 1508626;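 active = luciferase signal above three times the same-plate solvent-only control wells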;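 also: luciferase driven by Gal4-ERK5 fusion binding five Gal4 sites before minimal TATA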). As to conditions: HeLa Gal4-ERK5 transactivation, 18 h, at 5 µM, stronger effect = higher value.
Chain of Mitogen-activated protein kinase 7 (Homo sapiens) (Q13164 whole entry, looked up, the tested form may be a part): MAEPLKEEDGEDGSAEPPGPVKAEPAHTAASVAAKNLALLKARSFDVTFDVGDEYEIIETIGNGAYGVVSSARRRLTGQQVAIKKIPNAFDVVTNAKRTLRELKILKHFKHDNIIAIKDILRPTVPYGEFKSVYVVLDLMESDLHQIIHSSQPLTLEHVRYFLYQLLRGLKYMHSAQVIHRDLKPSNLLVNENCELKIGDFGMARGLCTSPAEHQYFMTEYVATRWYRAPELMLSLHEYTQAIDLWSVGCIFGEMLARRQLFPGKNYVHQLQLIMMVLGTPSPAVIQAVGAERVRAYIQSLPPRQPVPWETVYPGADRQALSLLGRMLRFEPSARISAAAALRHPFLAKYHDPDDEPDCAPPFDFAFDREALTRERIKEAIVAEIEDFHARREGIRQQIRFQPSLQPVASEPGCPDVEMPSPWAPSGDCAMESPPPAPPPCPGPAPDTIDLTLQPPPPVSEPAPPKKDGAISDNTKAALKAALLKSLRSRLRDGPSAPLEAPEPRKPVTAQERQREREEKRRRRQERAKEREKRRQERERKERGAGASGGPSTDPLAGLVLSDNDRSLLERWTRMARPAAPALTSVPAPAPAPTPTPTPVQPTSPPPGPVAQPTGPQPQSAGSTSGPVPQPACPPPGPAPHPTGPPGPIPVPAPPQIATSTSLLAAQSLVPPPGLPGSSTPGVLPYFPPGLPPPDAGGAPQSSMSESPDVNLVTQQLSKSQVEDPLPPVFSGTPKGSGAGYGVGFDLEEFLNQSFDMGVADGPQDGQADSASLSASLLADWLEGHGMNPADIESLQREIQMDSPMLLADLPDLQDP
[11] abbreviates: stronger effect = lower value, cell number ratio, induced over uninduced.
The mark [12] stands for this setting: measured here: relative caspase fold change +Dox/-Dox.
Setting [13] is: measured here: total cells with miR-34 induction, stronger effect = lower value.
Setting [14] is: measured here: total cells without miR-34 induction.
Where [15] appears, read: MELAS cybrid survival, CellTiter-Glo 48 h, stronger effect = higher value.
Where [16] appears, read: Rieske KO mouse fibroblast survival, CellTiter-Glo 72 h.

Chain of NAD(+) hydrolase SARM1 (Homo sapiens) (Q6SZW1 whole entry, looked up): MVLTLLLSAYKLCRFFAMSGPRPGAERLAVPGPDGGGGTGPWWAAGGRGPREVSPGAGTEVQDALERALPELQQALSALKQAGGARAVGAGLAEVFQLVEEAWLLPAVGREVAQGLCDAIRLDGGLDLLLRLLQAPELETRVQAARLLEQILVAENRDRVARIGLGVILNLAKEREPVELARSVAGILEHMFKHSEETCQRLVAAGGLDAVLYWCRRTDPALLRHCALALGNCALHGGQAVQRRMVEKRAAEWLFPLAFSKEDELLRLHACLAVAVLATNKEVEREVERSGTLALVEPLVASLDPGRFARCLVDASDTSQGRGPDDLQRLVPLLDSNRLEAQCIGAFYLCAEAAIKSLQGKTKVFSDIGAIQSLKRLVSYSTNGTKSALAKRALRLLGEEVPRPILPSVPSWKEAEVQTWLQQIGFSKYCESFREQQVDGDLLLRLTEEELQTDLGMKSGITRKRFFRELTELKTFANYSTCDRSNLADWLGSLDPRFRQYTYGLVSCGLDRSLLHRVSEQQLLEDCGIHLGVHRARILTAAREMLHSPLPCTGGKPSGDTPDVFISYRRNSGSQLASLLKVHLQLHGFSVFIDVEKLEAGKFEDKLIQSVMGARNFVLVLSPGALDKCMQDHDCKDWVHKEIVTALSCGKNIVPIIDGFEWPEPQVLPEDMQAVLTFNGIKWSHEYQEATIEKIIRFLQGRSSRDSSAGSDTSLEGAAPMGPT

Regarding `CC(C)c1ccc2oc3nc(N)c(C(=O)O)cc3c(=O)c2c1`, the call in [1], in [2], in assay [3] and in assay [4] was inactive. Further, the fold change was 0.955 (inactive) in [5] (setting [11]) and 1.68 in [5] (setting [12]). The cell count in assay [5] (setting [13]) worked out at 9060; in [5] (setting [14]), 9490. For the same compound, the z-score in assay [6] (setting [15]) was 0.841 (inactive); in [6] (setting [16]), -1.05; in [8], 0.635 (inactive). Further, in assay [7], the remaining NAD is 10 nM (inactive).

As a reminder, the AC50 is the concentration giving half of the maximal activity seen. Turning to `Cn1cnc2c1c(=O)[nH]c(=O)n2C`, the compound was classed as inactive in assay [1], in assay [3], in [4] and in assay [9]. The AC50 in [2] was 20900 nM (active). In addition, the fold change in assay [5] (setting [11]) was 0.912 (inactive) and 0.854 (inactive) and 0.906 (inactive); in assay [5] (setting [12]), 0.922 and 1.4 and 3.48. The cell count in assay [5] (setting [13]) was 9550 and 8390 and 11600; in [5] (setting [14]), 10500 and 9820 and 12900. The z-score in [6] (setting [15]) was -0.269 (inactive); in [6] (setting [16]) it was -0.702; in assay [8], 0.475 (inactive). Besides, the remaining NAD in assay [7] was 10 nM (inactive). Besides, in assay [10], the luciferase signal is 60 AU (inactive).

For `CCC1(C)CC(=O)NC1=O` (configuration not stated), the compound was classed as inactive in assay [1], in assay [2], in assay [3], in assay [4] and in [9]. Moreover, the fold change in assay [5] (setting [11]) was 0.975 (inactive) and 0.962 (inactive) and 0.96 (inactive); in assay [5] (setting [12]), 1.24 and 1.03 and 2.35. For the same compound, the cell count in assay [5] (setting [13]) is 10300 and 8160 and 12600; in assay [5] (setting [14]) it was 10600 and 8470 and 13100. For the same compound, the values for the z-score in [6] (setting [15]), in assay [6] (setting [16]) and in assay [8] were -0.00472 (inactive), -0.121 and 0.235 (inactive), respectively. For the same compound, the remaining NAD in assay [7] is 10 nM (inactive). Moreover, the luciferase signal in assay [10] is 64 AU (inactive).

As to `CNC[C@H](O)c1cccc(O)c1`, the call in assay [1], in [2], in [3], in [4] and in [9] was inactive. Also, the fold change in assay [5] (setting [11]) was 0.733 (inactive) and 0.885 (inactive) and 0.869 (inactive); in [5] (setting [12]), 1.33 and 1.38 and 1.19. Besides, the cell count in assay [5] (setting [13]) was 6820 and 9660 and 11500; in assay [5] (setting [14]), 9300 and 10900 and 13200. Besides, the z-score in [6] (setting [15]) was -0.327 (inactive); in [6] (setting [16]), 0.52; in [8], 0.64 (inactive). Further, the remaining NAD in [7] is 10 nM (inactive). Besides, in assay [10], the luciferase signal was 40 AU (inactive).

Take `CCCc1cc(C(N)=S)ccn1`: the call in assay [1], in [2], in assay [3] and in assay [4] was inactive. For the same compound, the fold change in assay [5] (setting [11]) is 0.877 (inactive) and 0.879 (inactive); in [5] (setting [12]) it was 0.726 and 1.06. Besides, the cell count in [5] (setting [13]) is 7890 and 9370; in assay [5] (setting [14]) it was 8990 and 10700. Moreover, the z-score in assay [6] (setting [15]) was -0.334 (inactive) and 1.02 (inactive) and 0.566 (inactive); in assay [6] (setting [16]), -0.0512 and 0.419 and 0.177; in assay [8] it was 0.335 (inactive). Also, the remaining NAD in assay [7] is 10 nM (inactive). The luciferase signal in [10] is 96 AU (inactive).

For orientation: IC50 means the concentration that inhibits the measured activity by half. Regarding `O=C(Nc1ccc([N+](=O)[O-])cc1Cl)c1cc(Cl)ccc1O`, the AC50 in [1] was 1180 nM (active); in assay [2] it was 590 nM (active); in assay [3], 833 nM (active). Further, the IC50 in assay [4] was 1320 nM (active). Moreover, the fold change in assay [5] (setting [11]) is 0.851 (inactive) and 1.03 (inactive) and 1.1 (inactive); in [5] (setting [12]), 0.641 and 1.64 and 2.16. For the same compound, the cell count was 1500 and 2060 and 8890 in assay [5] (setting [13]); 1770 and 2000 and 8060 in [5] (setting [14]). In [9], the outcome was active. In addition, the results for the z-score in assay [6] (setting [15]), in assay [6] (setting [16]) and in [8] were -1.03 (inactive), -0.036 and -1.18 (inactive), respectively. Moreover, the remaining NAD in assay [7] was 10 nM (inactive). Moreover, in [10], the luciferase signal is 24 AU (inactive).

Consider `O=C(O)CSCC(=O)NC1CCSC1=O` (configuration not stated), for which the compound was called inactive in [1], in assay [2], in assay [3] and in assay [4]. The fold change is 0.961 (inactive) and 0.85 (inactive) in assay [5] (setting [11]); 0.755 and 1.41 in [5] (setting [12]). The cell count in assay [5] (setting [13]) was 8260 and 8130; in assay [5] (setting [14]), 8600 and 9570. Also, the z-score in [6] (setting [15]) is -0.199 (inactive); in [6] (setting [16]), 0.356. Also, the remaining NAD in [7] was 10 nM (inactive).

The record behind these values is PubChem BioAssay.
